Measured values: PubChem BioAssay AID588443 (Southern Research Specialized Biocontainment Screening …, 2011)
Results with a measured potency or affinity are listed apart. Results filed as inconclusive are left out. Active and inactive are the calls of the source. How the calls were made is not given here.

assay: THP-1 cell cytotoxicity, cytotoxicity control, set 5 (AID 588443); settings: THP-1 cell viability, cytotoxicity CC50; series mostly up to 100 µM; viability: at the top concentration

Compound | viability
CCOC(=O)CSc1ncnc2c1cnn2-c1ccccc1 | 94% (inactive)
COC(=O)CSc1ncnc2c1cnn2-c1ccc(C)cc1C | 104% (inactive)
COc1ccc(N2CCN(C(=O)c3ccc(CNc4c(N5CCOCC5)c(=O)c4=O)cc3)CC2)cc1 | 86.9% (inactive)
CCOC(=O)CSc1ncnc2c1cnn2-c1ccc(C)cc1C | 100% (inactive)
